From PubChem
MsrA inhibitor: bovine MsrA enzyme inhibitors, primary screen, biochemical, absorbance, HTS. 360,000 tested, 0.75% active. inhibition, % at 15.5 µM. AID 651718, 2012. purified bovine MsrA, absorbance read-out. Methionine sulfoxide reductase A (Bos taurus);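 note: 0% = vehicle wells with enzyme and 100% = reference inhibitor wells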
PKA-R1A act: activators of PKA-R1A holoenzyme, primary screen, biochemical, fluorescence polarization, Cy5-IP20, bovine R1A, mouse PKAc; PKA-R1A dissociation; scaled: DMSO 0%, 113 µM cGMP 100%; activation, % at 11.4 µM; 340,000 tested, 0.083% active; AID 504707, 2011;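 active = percent activation above the mean of all tested compounds plus 3 SD, cut at about 19% in these data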;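 note: higher means more PKAc released from R1A so a rise in polarization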
MsrA act: bovine MsrA enzyme activators, primary screen, biochemical, absorbance, HTS | Methionine sulfoxide reductase A (Bos taurus) | purified bovine MsrA, absorbance read-out | activation, % at 10.6 µM | 360,000 tested, 0.3% active | AID 602163, 2012; in the data active = activation above about 7.5%;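 note: 0% = vehicle and 100% = reference activator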
PKA-R2B activ: activators of PKA-R2B holoenzyme, primary screen, biochemical, fluorescence polarization, Cy5-IP20, human; PKA-R2B holoenzyme dissociation; R2B truncated from residue 108, S112A mutant; 0% DMSO only, 100% 113 µM cGMP; activation, % at 11.4 µM; cAMP-dependent protein kinase catalytic subunit beta (Homo sapiens) + cAMP-dependent …; 340,000 tested, 0.079% active;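 active = activation above a cutoff set at the mean over all compounds plus 3 SD, cut at about 18% in these data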;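 note: higher means more holoenzyme dissociation and a rise in polarization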
Target sequence (P31323 whole entry, looked up, other chains not shown, the tested form may be a part): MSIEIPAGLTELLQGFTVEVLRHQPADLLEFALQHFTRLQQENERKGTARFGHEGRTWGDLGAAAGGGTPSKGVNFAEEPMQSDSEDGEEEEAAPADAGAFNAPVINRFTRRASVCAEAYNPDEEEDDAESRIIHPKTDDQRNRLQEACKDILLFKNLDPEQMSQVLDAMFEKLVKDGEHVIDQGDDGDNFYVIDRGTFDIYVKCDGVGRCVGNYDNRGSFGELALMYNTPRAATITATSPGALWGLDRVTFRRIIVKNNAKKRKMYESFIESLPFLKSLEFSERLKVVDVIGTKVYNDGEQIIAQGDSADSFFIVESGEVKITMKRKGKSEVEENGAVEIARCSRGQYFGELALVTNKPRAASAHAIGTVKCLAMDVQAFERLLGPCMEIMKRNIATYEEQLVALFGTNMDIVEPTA
MsrA inh confirm: bovine MsrA inhibitors, retest, confirmation, biochemical, absorbance, HTS; shares compounds with MsrA inhibitor; purified bovine MsrA, absorbance read-out; inhibition, % at 15.5 µM; 2,300 tested, 41% active;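 note: coupled to thioredoxin reductase with NADPH and selenocystamine and DMSO as substrate; 0% = vehicle only and 100% = full effect of reference inhibitor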
* marks the source's active call; other numbers are inactive results; . = not tested or not shown. This is a sample that favours compounds with a hit; in the whole collection about 1.1% have one here. Cut-off read from the data, not from the text of the source, unless noted: active = inhibition above about 4.5%; inactive = the rest.

SMILES	MsrA inhibitor	PKA-R1A act	MsrA act	PKA-R2B activ	MsrA inh confirm
Nc1ccc(C(=O)N/N=C2\CCCc3c2[nH]c2ccccc32)cc1	5.3*	1	-6	-8	7.1*
COc1cc(C(=O)Nc2ccccc2SCc2cc(=O)n3nc(C)sc3n2)cc(OC)c1OC	1	-8	-4	8	.
Cc1ccc(C2(c3noc(CN4CCC(C(=O)N5CCOCC5)CC4)n3)CCCC2)cc1	4.7*	0	-1	3	0
O=S(=O)(CS(=O)(=O)c1ccccc1Br)c1ccccc1Br	1	.	.	.	.
Cc1cc(C(=O)N/N=C/C=C/c2ccc([N+](=O)[O-])cc2)n[nH]1	7.6*	-4	-12	-9	7.9*
O=C(c1ccco1)c1cc2c(ccc3ccccc32)oc1=O	13*	0	-4	8	28*
Nc1[nH]c(C(=O)c2ccccc2)c(-c2cccc(C(F)(F)F)c2)c1C(=O)NCCc1c[nH]c2ccccc12	0	.	.	.	.
Cc1ccsc1/C=N/NC(=O)c1ccc2c(c1)OCCO2	4	5	-5	-7	.
CC(C)C[C@@H]1COc2cc(F)ccc2S(=O)(=O)N1	0	.	.	.	.
COc1ccc(NC(=O)C2CC(=O)N/C(=N/N=C/c3ccco3)S2)cc1 (stereo unspecified)	5.1*	.	-8	.	5.1*
c1cc2c3c(cccc3c1)NC1(CCCC1)N2	1	5	-3	-5	.
COc1cc(OC)c(OC)cc1/C=N/NC(=O)c1cnccn1	6.2*	-7	-2	-11	4
O=C1C=CC(=O)N1CCCCCCCCCCN1C(=O)C=CC1=O	0	-2	-1	-9	.
COc1cccc2c1Oc1cc([N+](=O)[O-])cc(N(C)C(C)=O)c1C=C2	15*	-8	-8	-3	11*
O=C1CC(C(=O)Nc2ccc(Cl)cc2)S/C(=N\N=C\c2ccco2)N1 (stereo unspecified)	5.6*	0	-5	-4	4
O=C1CC(C(=O)Nc2ccc(Cl)c(Cl)c2)S/C(=N\N=C\c2ccco2)N1 (stereo unspecified)	1	11	-3	-7	.
O=C1N/C(=N\N=C\c2cccs2)SC1Cc1ccc(Cl)c(Cl)c1 (stereo unspecified)	1	-11	-5	5	.
C[C@@H]1CN([C@@H](C)CO)C(=O)CCCn2nncc2CO[C@H]1CN(C)C(=O)Nc1ccc(N2CCN(C)CC2)cc1	2	.	.	.	.
FC(F)(F)c1ccc(N=Cc2sc(N3CCOCC3)nc2-c2ccccc2)cc1	18*	-6	-2	-9	17*
COc1ccc(/C=C/C(=O)OCC(=O)Nc2ccc(S(N)(=O)=O)cc2)cc1OC	4.8*	-10	-7	-2	2
CC(=O)c1cnc(Nc2ccccc2)s1	5	-4	-2	9	.
CC(C)c1[nH]nc2c1C(c1ccccc1)N(c1ccccc1)C2=O (stereo unspecified)	0	.	.	.	.
CC(C)CCCCCCCCc1cccc(O)c1C(=O)O	-1	.	.	.	.
Cc1nc2cc(-c3sccc3-n3cccc3)nn2c(C)c1C	8.2*	5	-11	0	7.1*
COC(=O)c1cc2c(c3c4cc(F)ccc4n(C(=O)c4ccccc4)c13)C(=O)N(C1CCCCC1)C2	1	.	.	.	.
SMILES	MsrA inhibitor	PKA-R1A act	MsrA act	PKA-R2B activ	MsrA inh confirm
O=C(N/N=C/c1cc(Br)c(O)c(Br)c1)C1CC1	5.3*	11	-4	4	4.6*
COc1ccccc1/C=C/C=N/NC(=O)Cc1cccs1	5.0*	15	1	-1	4
O=[N+]([O-])c1ccc(N/N=C2\CC3CC=CC23)c([N+](=O)[O-])c1 (stereo unspecified)	5.6*	-12	-8	-8	4
CCN(CC)c1ccc(/C=N/Nc2nc(C)cc(C)n2)cc1	3	.	-5	.	.
CC(C)CCNC(=O)[C@@H](Cc1ccccc1)NC(=O)[C@H]1O[C@@H](n2ccc(=O)[nH]c2=O)[C@H](O)[C@@H]1O	0	.	.	.	.
O=S1(=O)N=C(N(CCO)/N=C/c2ccc(Cl)cc2)c2ccccc21	0	7	0	-3	.
Cc1ccc(NC(=O)N2CC(C)OC(C)C2)cc1[N+](=O)[O-] (stereo unspecified)	0	.	.	.	.
COc1ccc(/C=N/N=C(\N)c2nonc2N)cc1	5.3*	11	-1	3	3
Cc1ccc(/C=C(\C#N)C(=O)NCC2CCCO2)o1 (stereo unspecified)	5.2*	-6	-10	12	4.6*
COc1ccc(C(=O)N=c2sccn2C)cc1	5.8*	-8	-3	-4	4
c1ccc(CN2CCCC3CC2c2ccccc23)cc1 (stereo unspecified)	1	.	.	.	.
COCc1cc(N2CCN(C(=O)OC(C)(C)C)C[C@@H]2C)ccc1N1CC[C@H](O)C1	-1	.	.	.	.
Cc1ccsc1/C=N\NC(=O)c1ccc2c(c1)OCO2	5.1*	2	0	-8	5.5*
O=C(O)c1ccc(N/N=C/c2ccc3nccnc3c2)cc1	4.8*	-5	-8	2	3
COC(=O)[C@]12C[C@H](CC(=O)NCc3ccccc3)C(=O)N(CCC3=CCCCC3)C1=C[C@H](COCc1ccccc1)O[C@@H]2C	1	.	.	.	.
COc1cccc(N/N=C(\C#N)S(=O)(=O)C(C)(C)C)c1	4.7*	.	-14	.	2
COCCCNC(=S)N/N=C/c1ccc2c(c1)OCO2	5.5*	.	-4	.	4.9*
CCN(CC)C(=O)c1ncn2c1C(=O)N[C@H](C)C2	0	.	.	.	.
O=C(O)c1ccc(N/N=C/c2c[nH]c3ccccc23)cc1	5.6*	-8	-5	7	6.1*
Cc1ccc(C(=O)N/N=C/c2ccc(N3CCOCC3)cc2)c(C)c1	5.5*	5	-2	7	4
C=C1CSc2nc(=O)c3c4c(sc3n21)CCCC4	0	-12	1	-4	.
O=C(O)COc1ccccc1C=NNC(=O)c1ccc(NS(=O)(=O)c2cccs2)cc1	5.9*	-6	-5	-3	4
COc1ccc(/C=C(\C#N)C(=O)NC(C)c2ccccc2)cc1O (stereo unspecified)	4.9*	2	-6	10	3
COC(=O)c1ccc(S(=O)(=O)N2CCCN(Cc3cccc(Br)c3F)CC2)n1C	15*	-11	-1	-4	11*
CSC(=Cc1ccc(C(=O)c2ccc(C)cc2)n1C)S(C)=O (stereo unspecified)	5.0*	.	.	.	3
COC(=O)c1c[nH]n2c(=O)c(C(C)C)c(C)nc12	-1	-2	-2	-12	.
O=C(O)CCCCCCCCCCCNC(=O)NC12CC3CC(CC(C3)C1)C2	1	-6	-1	0	.
C/C(=N\NC(=O)c1cccc(C)c1)c1ccc(N2CCOCC2)cc1	5.3*	-2	-11	-16	3
Cc1ccc(NC(=O)C2CC(=O)n3c(nc4ccccc43)N2)cc1Cl (stereo unspecified)	0	3	-3	4	.
CN(c1ccc(NC(=O)CCc2cn(Cc3ccc(Br)cc3)c3ccccc23)cc1)c1ccccn1	2	.	.	.	.
